SMILES strings stand for the structures. The panel holds about 83,000 compounds, 20% with a hit somewhere; the sample as a whole holds those more often.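 Cell lines were cultured in 96-well plates, exposed to a single compound concentration, and assessed for percent growth 48 hours later.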 A number with no mark means an inactive call. The source made the active and inactive calls.

For this assay, the system named is HCT-116 colon. Kind of assay: NCI-60 one-dose screen, 48 h (100 = growth as untreated, 0 = no growth, -100 = all killed). Conditions: 10 µM unless noted. On the procedure: Growth inhibition of the HCT-116 human tumor cell line is measured as a screen for anti-cancer activity. Cells are grown in 96 well plates and exposed to the test compound for 48 hours. Compounds are tested at a single concentration, which is 10^-5 M for most compounds. The reported endpoint is percent growth (GI% or GIPRCNT), where numbers from 0 - 100% represent growth inhibition, and numbers from -100% - 0 represent cell death. For example, a value of 40 represents 60% growth inhibition. A value of 0 means no net growth occurred over the course of the experiment. A value of -40 indicates 40% of cells at the beginning of the experiment died by the end of the experiment. A value of -100 means all cells are dead at the end of the experiment.
NCI-60 Human Tumor Cell Lines Screen was performed using the standard one-dose NCI protocol, which is described in more detail at https://dtp.cancer.gov/discovery_development/nci-60/default.htm.
Compounds with GIPRCNT values below 10 were considered active. Activity score was based on GIPRCNT using the following formula: […]
Score is 0 for GIPRCNT values of 100 or above, 50 for GIPRCNT values of 0, and 100 for GIPRCNT values of -100.
On to `COc1ccc(C(=O)NNC(=O)CSc2nc3sc4c(c3c(=O)n2-c2ccc(Cl)cc2)CCCC4)cc1`, for which the growth is 72.7%.

For `CCCCCCCCCc1ccc(C(=O)Nc2cc(C)ccc2C(=O)OC)cc1`, the growth is 96.7%.

In the case of `Fc1ccc(Nc2nnc(-c3c[nH]c4ccccc34)o2)cc1`, the growth is 90.3%.

Turning to `COc1nc(N)ncc1-c1ccc2ncnc(N3CCc4cc(F)c(Cl)cc43)c2c1`, the growth is -8.98% (active).

With `COc1ccc2c(c1)C(Sc1ccc(Br)cc1)c1c(nc(N)c(C#N)c1N)O2` (stereo not given), the growth is 75.1%.

For `CCOC(=O)/C(F)=C/C1CC1CCc1ccc(OCC)cc1` (stereo not given), the growth is 93.7%.

`O=C(Cn1c(-c2ccccc2)nc2ccccc21)N=Nc1c(O)[nH]c2ccc(Br)cc12`: the growth was 1.09% (active).

In the case of `Nc1cc(-c2c[nH]c3ccc(Br)cc23)nc2cc(-c3c[nH]c4ccccc34)nn12`, the growth was -78% (active).

Regarding `Cc1cc(N=C(N)c2ccccc2)ccc1OCCCCCCCCn1ccnc1`, the growth is 11.4%.

Turning to `Cc1ccc(NC(=O)N/N=C/c2c[nH]c3ccccc23)c(C)c1`, the growth was -15.3% (active).

Take `FC(F)(F)c1cc2c(Cl)ncnc2n1CCN1CCCCC1`: the growth was 8.04% (active).

For `Cc1nn(-c2ccccc2)c2nc(C)n(CC(=O)N/N=C/c3ccccc3O)c(=O)c12`, the growth is 24.6%.

With `Cn1cc(-c2cc(N)n3nc(-c4c[nH]c5ccc(Cl)cc45)cc3n2)c2cc(Br)cnc21`, the growth is -74.3% (active).

For `CN(C)CCCNC(=S)Nc1ccc(/C=C/c2ccc(Cl)cc2)cc1`, the growth was -11.1% (active).

As for `C/C(=N\Nc1ccc(S(N)(=O)=O)cc1)c1cnn(-c2cc(=O)[nH]c3ccc(Br)cc23)c1C`, the growth is 58.5%.

In the case of `COc1ccc(CCC2NCCc3c(Br)c4c(c(OC)c32)OCO4)cc1` (stereo not given), the growth was 4.11% (active).

Consider `Cc1ccc(C(=O)Nc2cc(-n3ccnc3)cc(C(F)(F)F)c2)cc1-n1cc(-c2cnc3cccnn23)nn1`, for which the growth is 55.1%.

Turning to `CN(C(=O)CN1C(=O)/C(=C/c2ccco2)SC1=S)C1CCS(=O)(=O)C1` (stereo not given), the growth is 96.7%.

`CN(C)c1nc(NCCNS(=O)(=O)c2ccc(C(=O)/C=C/c3ccccc3)cc2)nc(N2CCOCC2)n1`: the growth was -28.5% (active).

As for `COc1cc(C=O)ccc1OC(=O)c1cc(-c2ccc(C)cc2)n(-c2ccc(S(C)(=O)=O)cc2)n1`, the growth is 98.7%.

For `Cc1ccc2c(c1)nc(-c1ccccc1)n2CC(=O)N=Nc1c(O)[nH]c2ccc(Cl)cc12`, the growth was -82.5% (active).

Regarding `C[C@H]1[C@@H](CC(=O)N[C@@H](Cc2coc3ccccc23)B(O)O)O[C@@H]2OC3(C)CC[C@H]4[C@H](C)CC[C@@H]1[C@@]24O3`, the growth was -56.6% (active).

With `Fc1ccc(N2CC(Cn3c(C(F)(F)F)cc4c(Cl)ncnc43)C2)c(F)c1`, the growth is -92.1% (active).

On to `COc1ccc2c(c1)C(Sc1ccc(Cl)cc1)c1c(nc(N)c(C#N)c1N)O2` (stereo not given), for which the growth was 48%.

Turning to `CCN1C(=O)N(CC)C2NNC(Sc3c(C(=O)O)c4ccccc4n(CC(C)C)c3=O)=NC21` (stereo not given), the growth is 9.94% (active).

With `COc1ccccc1NC(=O)N/N=C/c1c[nH]c2ccccc12`, the growth was 10.4%.

Consider `CN1C(=O)/C(=C/c2ccco2)S/C1=N/c1nccs1`, for which the growth is 95.2%.

In the case of `COc1ccc2[nH]c(=O)c(CSc3ccccc3Nc3nccc(-c4ccc(Cl)cc4)n3)cc2c1`, the growth is 11.9%.

For `COc1ccc2oc(=O)c(-c3csc(N/N=C(\C)c4cc(OC)c(OC)c(OC)c4)n3)cc2c1`, the growth was 92.2%.

With `COc1ccc2[nH]cc(-c3cc4nc(-c5cn(C)c6ncc(Br)cc56)cc(N)n4n3)c2c1`, the growth was -95.9% (active).

In the case of `Fc1cccc(CNc2nc(SCCN3CCOCC3)nc3c2cnn3CC(Cl)c2ccc(Br)cc2)c1` (stereo not given), the growth was 18.4%.

In the case of `Cc1cn(-c2cc(NC(=O)c3ccc(C)c(-n4cc(-c5cnc6cccnn56)nn4)c3)cc(C(F)(F)F)c2)cn1`, the growth was 53.2%.

For `COc1ccc(NC(=O)Nc2nc3ccc([N+](=O)[O-])cc3s2)cc1`, the growth was 10.3%.

With `Oc1cncc(-c2ccc3ncnc(N4CCc5cc(F)c(Cl)cc54)c3c2)c1`, the growth is 48.8%.

Turning to `CCc1ccc(SC2c3cc(OC)ccc3Oc3nc(N)c(C#N)c(N)c32)cc1` (stereo not given), the growth is -96% (active).

As to `N#CC1=C(c2ccco2)Nc2c(c(-c3ccccc3)nn2-c2ccccc2)C12C(=O)Nc1ccc(Cl)cc12` (stereo not given), the growth was -73.1% (active).

As to `COc1ccc(NC(=O)Cn2c(/C=C/c3ccc([N+](=O)[O-])cc3)nc3ccccc3c2=O)cc1`, the growth was 35.6%.

Consider `O=C1Nc2ccccc2/C1=C\c1ccc(OCC(=O)c2ccc(Br)cc2)cc1`, for which the growth was 55.4%.

As to `CC(C)C[C@H](NC(=O)[C@@H]1CCCCCCCCCCC(=O)N[C@@H](CC(=O)N2CCC[C@@H]2C2CCCC2)C(=O)N1)B(O)O`, the growth is -80% (active).

With `Cc1ccc(C(C(=O)NC2CCCCC2)N(Cc2ccccc2Cl)C(=O)c2ccc(CN3CCOCC3)o2)o1` (stereo not given), the growth was 89.1%.

These data come from PubChem BioAssay (NCI).
